# PubChem BioAssay AID588727 (Southern Research Specialized Biocontainment Screening …, 2011)
# About 450 (0.13%) of roughly 350,000 compounds were called active. How the calls were made is not given here. Only a sample is shown. Potency and affinity values are given separately.
# Assay: inhibitors of VEEV TC-83 cytopathic effect, confirmation, Vero cells (AID 588727)
# Conditions: VEEV TC-83 cytopathic effect inhibition, at 20 µM
# [1] = stronger effect = higher value unless noted
structure (smiles),measurement,setting,value
CC(C)CN(C(=O)COc1ccc(C(C)(C)C)cc1)C1CCS(=O)(=O)C1 (centres undefined),inhibition,[1],12.2% (inactive)
CN(C)N=Nc1nc2c([nH]1)c(=O)n(C)c(=O)n2C,inhibition,[1],1.78% (inactive)
CN(C)N=Nc1nc2c(c(=O)n(C)c(=O)n2C)n1C,inhibition,[1],inactive
CN(C(=O)c1cccc(NC(=O)Cc2ccc(NC(=O)C3CCN(C(=O)C4CC4)CC3)cc2)c1)C1CCCCC1,inhibition,[1],0.89% (inactive)
O=C(CSc1nccn1-c1ccc(Cl)cc1)NCc1ccc2c(c1)OCO2,inhibition,[1],3.2% (inactive)
CCOC(=O)Cc1nnc(Nc2cccc(O)c2)c2ccccc12,inhibition,[1],4.42% (inactive)
O=C(Cc1c(Cl)cccc1Cl)OCc1ccccn1,inhibition,[1],1.24% (inactive)
O=C(CN(CC1CCCO1)C(=O)CNS(=O)(=O)c1ccc(Cl)cc1)NCc1ccc(F)cc1 (centres undefined),inhibition,[1],3.94% (inactive)
COc1cc2nc(N3CCN(C(=O)c4ccco4)CC3)nc(N)c2cc1OC,inhibition,[1],23.2% (inactive)
COc1cc2nc(N3CCN(c4cc(C)ccc4C)CC3)nc(N)c2cc1OC,inhibition,[1],inactive
COC(=O)C1CCN(C(=O)COC(=O)CC(NC(N)=O)c2ccc(Cl)cc2)CC1 (centres undefined),inhibition,[1],1.27% (inactive)
CSc1nnc2c(n1)OC(c1ccc(C(=O)O)cc1)N(C(C)=O)c1ccccc1-2 (centres undefined),inhibition,[1],0.04% (inactive)
COc1ccc(NC(=O)c2ccco2)c([N+](=O)[O-])c1,inhibition,[1],inactive
O=c1c2c([nH]c3ccccc13)CCCCC2,inhibition,[1],2.45% (inactive)
O=c1c2c([nH]c3ccccc13)CCCC2,inhibition,[1],0.1% (inactive)
Fc1ccc(NC(=S)NCc2ccc3c(c2)OCO3)cc1,inhibition,[1],1.24% (inactive)
COc1ccc(CCNC(=O)Cn2c(=O)oc3cc(Cl)ccc32)cc1OC,inhibition,[1],1.85% (inactive)
N#C/C(=C\c1ccccc1[N+](=O)[O-])C(=O)NC1CCCCC1,inhibition,[1],6.23% (inactive)
CC1CCCCC1NC(=O)/C(C#N)=C/c1ccccc1F (centres undefined),inhibition,[1],10.5% (inactive)
COCCNC(=O)/C(C#N)=C/C=C/c1ccccc1[N+](=O)[O-],inhibition,[1],55.2% (inactive)
O=C(/C=C/c1ccccc1[N+](=O)[O-])NC1CCCC1,inhibition,[1],inactive
Cc1ccc(-c2nn(-c3ccccc3)cc2/C=N/n2c(-c3ccncc3)n[nH]c2=S)cc1,inhibition,[1],0.07% (inactive)
COc1cc(C(=O)NNC(=O)CCOc2ccccc2)cc(OC)c1OC,inhibition,[1],inactive
O=C(COc1ccc(-c2ccccc2)cc1)NNC(=O)NC1CCCCC1,inhibition,[1],0.67% (inactive)
N#Cc1c(NC(=O)c2ccc(Cn3cc(Br)cn3)o2)sc2c1CCCCCC2,inhibition,[1],inactive
COCC1CCCCN1C(=O)c1cccc(OC2CCN(C(=O)C3CC3)CC2)c1 (centres undefined),inhibition,[1],inactive
COc1ccc(C(=O)NCc2ccc(F)cc2)cc1S(=O)(=O)N1CCCC1,inhibition,[1],10.6% (inactive)
Cc1cc(OC(=O)c2cc(Cl)nc3ccccc23)ccc1Cl,inhibition,[1],2.81% (inactive)
CSCCC(NS(=O)(=O)c1ccc2[nH]c(=O)c(=O)[nH]c2c1)C(=O)O (centres undefined),inhibition,[1],inactive
CCNC(=O)C1CCCc2c1[nH]c1ccc(Cl)cc21 (centres undefined),inhibition,stronger effect = higher value,0.89% (inactive)
same,inhibition,"measured here: 10K pilot screen inhibition, stronger effect = higher value",1.04%
CCOC(=O)C1CCCc2c1[nH]c1ccc(Cl)cc21 (centres undefined),inhibition,[1],0.82% (inactive)
COc1ccc(-c2nn(-c3ccccc3)cc2/C=C/C(=O)N2CCOCC2)cc1OC,inhibition,[1],7.65% (inactive)
Cc1cc(C)cc(N(C(=O)c2ccc(Br)o2)C2C=CS(=O)(=O)C2)c1 (centres undefined),inhibition,[1],inactive
O=[N+]([O-])c1cccc(/C=N/Nc2nc(NCc3ccccc3)nc(N3CCOCC3)n2)c1,inhibition,[1],2.74% (inactive)
O=[N+]([O-])c1ccc(/C=N/Nc2nc(NCc3ccccc3)nc(N3CCOCC3)n2)cc1,inhibition,[1],3.18% (inactive)
COc1ccc2c(c1)OC[C@H]1[C@H]2N2C(=O)c3cc(Br)ccc3NC(=O)[C@@]2(C)[C@H]1c1ccccc1,inhibition,[1],1.07% (inactive)
O=c1[nH]ncc(N2CCCC2)c1Cl,inhibition,[1],inactive
CC(=O)c1cc(C)ccc1OC(=O)c1ccco1,inhibition,[1],inactive
CC(NC(=O)c1cccc(S(=O)(=O)N2CCN(Cc3ccccc3)CC2)c1)c1ccc(Br)cc1 (centres undefined),inhibition,[1],2.86% (inactive)
COc1ccc(NC(=O)CCCN2C(=O)/C(=C\c3ccco3)SC2=S)cc1,inhibition,[1],13.5% (inactive)
O=C(CCCN1C(=O)/C(=C/c2ccco2)SC1=S)Nc1cccc(C(=O)O)c1,inhibition,[1],11.7% (inactive)
O=C(CC(CC(=O)c1ccccc1)c1ccccc1)c1ccccc1,inhibition,[1],1.3% (inactive)
O=C(CC(C(=O)c1ccccc1)c1ccccc1)c1ccccc1 (centres undefined),inhibition,[1],12.6% (inactive)
CC(=O)N/C(=C/c1ccc(OS(=O)(=O)c2ccc(C)cc2)cc1)C(=O)NCCCO,inhibition,[1],inactive
CNC(=O)N1c2ccccc2C=Cc2ccccc21,inhibition,[1],1.28% (inactive)
NC(=O)N1c2ccccc2C=Cc2ccccc21,inhibition,[1],0.99% (inactive)
same,outcome,[1],inactive
COc1ccc(OCc2cc(C(=O)NCC(C)(C)N3CCOCC3)no2)c(Cl)c1,inhibition,[1],2.39% (inactive)
